Inconclusive results are not listed. The source made the active and inactive calls. How the source made its calls, unless noted: active means hit-call score of the fitted dose curve at least 0.9, where 1 is the maximum; inactive means score below 0.9.
Key:
[1] = biological target: Glucocorticoid receptor (Homo sapiens) (UniProt P04150); experiment: ATG_GR_TRANS: Attagene TRANS-FACTORIAL HepG2 Assay for human Glucocorticoid Receptor (GR) (AID 2282978; active means hit-call score of the fitted dose curve at least 0.9, where 1 is the maximum;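 further: activators score as hits since higher reporter transcript over DMSO is fitted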); settings: HepG2 Attagene TRANS GR reporter, mRNA transcription
Outline: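 Multiplexed TRANS reporter system, HepG2; 24 h exposure; RNA → oligo(dT) RT → reporter-specific PCR → 6-FAM primer extension → HpaI cut → CE fluorescence. Gain-of-signal vs DMSO.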

[2] = biological target: Oxysterols receptor LXR-alpha (Homo sapiens) (UniProt Q13133); experiment: ATG_LXRa_TRANS: Attagene TRANS-FACTORIAL HepG2 Assay for human Liver X Receptor alpha (LXRa) (AID 2282980; active means hit-call score of the fitted dose curve at least 0.9, where 1 is the maximum); settings: HepG2 Attagene TRANS reporter, LXRa transactivation
Outline: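 Transient HepG2 transfectants, 24 h dosing, RT-PCR/CE mRNA reporter quantitation; gain-of-signal vs DMSO.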

[3] = biological target: Oxysterols receptor LXR-beta (Homo sapiens) (UniProt P55055); experiment: ATG_LXRb_TRANS: Attagene TRANS-FACTORIAL HepG2 Assay for human Liver X Receptor beta (LXRb) (AID 2282981; active means hit-call score of the fitted dose curve at least 0.9, where 1 is the maximum); settings: HepG2 Attagene TRANS GAL4-LXRb reporter, mRNA
Outline: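 Transient transfection HepG2 (multiplexed RTUs, GAL4-UAS); NR-Gal4 chimera; 24 h exposure; RNA → RT-PCR → 6-FAM primer extension → HpaI → CE; increase vs DMSO.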

[4] = biological target: Hepatocyte nuclear factor 4-alpha (Homo sapiens) (UniProt P41235); experiment: ATG_HNF4a_TRANS: Attagene TRANS-FACTORIAL HepG2 Assay for human Hepatocyte Nuclear Factor 4 alpha (HNF4a) (AID 2282982; active means hit-call score of the fitted dose curve at least 0.9, where 1 is the maximum); settings: HepG2 HNF4a transactivation reporter, mRNA readout
Outline: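 Readout is fluorescent reporter-transcript fragments resolved by capillary electrophoresis after RT-PCR from HepG2 cells dosed for 24 h. Cells carried transfected GAL4-UAS reporter constructs measuring exogenous NR-GAL4 chimera activity; DMSO served as baseline.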

[5] = ATG_M_32_TRANS: Attagene TRANS-FACTORIAL HepG2 Assay for M32 Transcription Factor (Internal Marker) (AID 2282984; active means hit-call score of the fitted dose curve at least 0.9, where 1 is the maximum;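 further: transcript level of a background control reporter unit measured by RT-PCR and capillary electrophoresis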); settings: HepG2 Attagene TRANS M32 internal marker reporter
Outline: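 Measures reporter mRNA induction in human HepG2 liver cells after 24 h chemical treatment. Transcripts from transiently transfected GAL4-UAS reporter units are amplified, fluorescently labelled and sized by capillary electrophoresis; gain of signal relative to DMSO.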

[6] = biological target: Transcriptional activator Myb (Homo sapiens) (UniProt P10242); experiment: ATG_Myb_CIS: Attagene CIS-FACTORIAL HepG2 Assay for human Myeloblastosis (Myb) Proto-Oncogene Transcription Factor (AID 2282986); settings: HepG2 Attagene CIS-FACTORIAL Myb reporter transcription; actives raise or lower the signal
Outline: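 Endogenous transcription factor activity at a Myb-responsive cis element is reported in human liver HepG2 cells after 24 h chemical treatment. Reporter mRNA is detected by RT-PCR and capillary electrophoresis fluorescence, with DMSO as baseline.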

[7] = biological target: Nuclear respiratory factor 1 (Homo sapiens) (UniProt Q16656); experiment: ATG_NRF1_CIS: Attagene CIS-FACTORIAL HepG2 Assay for human Nuclear Respiratory Factor 1 (NRF1) Orphan Gene (AID 2282987); settings: HepG2 NRF1 cis-element reporter, Attagene multiplex; actives raise or lower the signal
Outline: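 Human hepatoma HepG2 cells carrying transfected promoter-regulated reporter units were incubated with test chemicals for 24 h. Reporter transcripts were measured by RT-PCR plus capillary electrophoresis, and endpoints derived by bidirectional fitting with DMSO as baseline.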

[8] = ATG_NFI_CIS: Attagene CIS-FACTORIAL HepG2 Assay for human Nuclear Factor I (NFI) (AID 2282989); settings: HepG2 cis-regulatory reporter, NFI response element transcription; actives raise or lower the signal
Outline: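 After transient transfection of HepG2 with cis-promoter reporter constructs and 24 h dosing, RNA is reverse-transcribed, amplified, 6-FAM end-labelled and HpaI-digested before capillary analysis. Bidirectional curve fitting against DMSO.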

[9] = biological target: Myc proto-oncogene protein (Homo sapiens) (UniProt P01106); experiment: ATG_Myc_CIS: Attagene CIS-FACTORIAL HepG2 Assay for human Myelocytomatosis (Myc) Proto-Oncogene Transcription Factor (AID 2282990); settings: HepG2, Attagene cis-reporter transcription factor activity; actives raise or lower the signal
Outline: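 Cells of the HepG2 human liver line bear multiple cis-driven reporter transcription units. Reporter mRNA after 24 h exposure is reverse-transcribed, amplified, labelled and resolved by capillary electrophoresis, with gain- or loss-of-signal fitting relative to DMSO.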

[10] = ATG_NF_kB_CIS: Attagene CIS-FACTORIAL HepG2 Assay for human Nuclear Factor Kappa B (NF-kB) (AID 2282991); settings: HepG2 Attagene cis-factorial NF-kB reporter mRNA; actives raise or lower the signal
Outline: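 Multiplexed cis-reporter assay in transiently transfected HepG2. 24 h treatment; RNA isolated, RT-PCR, labelled fragments resolved by CE. DMSO baseline.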

[11] = ATG_NRF2_ARE_CIS: Attagene CIS-FACTORIAL HepG2 Assay for human Nuclear Factor Erythroid 2 Related Factor 2 (NFR2) response to Antioxidant Response Elements (ARE) (AID 2282992); settings: HepG2 Attagene ARE/NRF2 reporter, transcription factor activity; actives raise or lower the signal
Outline: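 Cis-factorial assay: transfected HepG2 reporter library, 24 h dosing, mRNA readout via RT-PCR/CE; DMSO-referenced bidirectional analysis.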

[12] = ATG_Oct_MLP_CIS: Attagene CIS-FACTORIAL HepG2 Assay for human Octamer-Binding Transcription Factor (Oct) (AID 2282993); settings: HepG2 Attagene cis-factorial Oct reporter, mRNA; actives raise or lower the signal
Outline: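 Cells of the HepG2 line express promoter-controlled reporter sequences whose mRNA levels, after 24 h treatment, are measured by RT-PCR and capillary electrophoresis. Increases and decreases are scored relative to DMSO.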

[13] = biological target: Cellular tumor antigen p53 (Homo sapiens) (UniProt P04637); experiment: ATG_p53_CIS: Attagene CIS-FACTORIAL HepG2 Assay for human p53 Transcription Factor (AID 2282994); settings: HepG2 p53 cis-element reporter, Attagene mRNA; actives raise or lower the signal
Outline: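 Using HepG2 hepatoma cells carrying cis-acting multiplexed reporters, mRNA induction is detected after a 24 h exposure. Gain- and loss-of-signal responses are fitted relative to DMSO-treated cells.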

[14] = BSK_3C_TissueFactor: BioMAP Diversity Plus: 3C Assay for Tissue Factor Biomarker Activity (AID 2282997); settings: BioMAP 3C HUVEC, tissue factor biomarker readout; actives raise or lower the signal
Outline: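 Values derive from bidirectional curve fitting against DMSO of Tissue Factor ELISA signals, taken 24 h after dosing primary human umbilical vein endothelial cells.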

[15] = biological target: Bile acid receptor (Homo sapiens) (UniProt Q96RI1); experiment: ATG_FXR_TRANS: Attagene TRANS-FACTORIAL HepG2 Assay for Farnesoid X Receptor (FXR) (AID 2282979; active means hit-call score of the fitted dose curve at least 0.9, where 1 is the maximum;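 further: hits raise reporter mRNA above DMSO so AC50 marks FXR activation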); settings: HepG2 Attagene TRANS FXR-GAL4 reporter transcription
Outline: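 Chimeric FXR-GAL4 activity in transiently transfected human HepG2 liver cells is scored as induction of reporter mRNA after 24 h of dosing. Detection uses RT-PCR with fluorescent labelling and capillary electrophoresis, with DMSO serving as baseline.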

[16] = biological target: Nuclear receptor subfamily 4 group A member 2 (Homo sapiens) (UniProt P43354); experiment: ATG_NURR1_TRANS: Attagene TRANS-FACTORIAL HepG2 Assay for human Nuclear Receptor Related Protein 1 (NURR1) (AID 2282985; active means hit-call score of the fitted dose curve at least 0.9, where 1 is the maximum); settings: HepG2 Attagene TRANS reporter, mRNA readout
Outline: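 Transient transfection of HepG2, human liver cells, with multiple GAL4-UAS reporter transcription units. Cells dosed 24 h, RNA isolated, reverse-transcribed, PCR-amplified, FAM-labelled, HpaI-digested, sized by capillary electrophoresis. DMSO served as negative control.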

[17] = ATG_M_06_TRANS: Attagene TRANS-FACTORIAL HepG2 Assay for M06 Transcription Factor (Internal Marker) (AID 2282983; active means hit-call score of the fitted dose curve at least 0.9, where 1 is the maximum;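 further: reporter transcript level by RT-PCR then capillary electrophoresis fluorescence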); settings: HepG2 Attagene TRANS M06 internal marker reporter
Outline: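 Measured by capillary electrophoresis of fluorescently labelled RT-PCR products, this endpoint reflects reporter mRNA in HepG2 cells harbouring exogenous NR-GAL4 reporter constructs after 24 h exposure, with DMSO as baseline.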

Measured: AC50

Hepatocyte nuclear factor 4-alpha (Homo sapiens), sequence (P41235 whole entry, looked up, the tested form may be a part): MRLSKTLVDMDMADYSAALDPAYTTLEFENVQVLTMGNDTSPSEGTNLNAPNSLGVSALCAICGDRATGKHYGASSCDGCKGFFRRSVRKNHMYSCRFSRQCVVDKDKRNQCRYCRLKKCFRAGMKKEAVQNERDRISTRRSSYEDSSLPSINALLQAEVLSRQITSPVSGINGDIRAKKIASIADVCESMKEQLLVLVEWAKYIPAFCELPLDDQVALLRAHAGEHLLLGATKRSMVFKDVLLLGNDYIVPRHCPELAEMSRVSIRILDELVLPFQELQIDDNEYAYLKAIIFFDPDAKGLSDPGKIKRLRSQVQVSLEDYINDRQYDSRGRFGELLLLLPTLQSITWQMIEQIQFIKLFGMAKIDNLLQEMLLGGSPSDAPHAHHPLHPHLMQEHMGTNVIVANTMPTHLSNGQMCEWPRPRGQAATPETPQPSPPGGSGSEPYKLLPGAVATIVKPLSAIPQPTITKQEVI
Glucocorticoid receptor (Homo sapiens), sequence (P04150 whole entry, looked up): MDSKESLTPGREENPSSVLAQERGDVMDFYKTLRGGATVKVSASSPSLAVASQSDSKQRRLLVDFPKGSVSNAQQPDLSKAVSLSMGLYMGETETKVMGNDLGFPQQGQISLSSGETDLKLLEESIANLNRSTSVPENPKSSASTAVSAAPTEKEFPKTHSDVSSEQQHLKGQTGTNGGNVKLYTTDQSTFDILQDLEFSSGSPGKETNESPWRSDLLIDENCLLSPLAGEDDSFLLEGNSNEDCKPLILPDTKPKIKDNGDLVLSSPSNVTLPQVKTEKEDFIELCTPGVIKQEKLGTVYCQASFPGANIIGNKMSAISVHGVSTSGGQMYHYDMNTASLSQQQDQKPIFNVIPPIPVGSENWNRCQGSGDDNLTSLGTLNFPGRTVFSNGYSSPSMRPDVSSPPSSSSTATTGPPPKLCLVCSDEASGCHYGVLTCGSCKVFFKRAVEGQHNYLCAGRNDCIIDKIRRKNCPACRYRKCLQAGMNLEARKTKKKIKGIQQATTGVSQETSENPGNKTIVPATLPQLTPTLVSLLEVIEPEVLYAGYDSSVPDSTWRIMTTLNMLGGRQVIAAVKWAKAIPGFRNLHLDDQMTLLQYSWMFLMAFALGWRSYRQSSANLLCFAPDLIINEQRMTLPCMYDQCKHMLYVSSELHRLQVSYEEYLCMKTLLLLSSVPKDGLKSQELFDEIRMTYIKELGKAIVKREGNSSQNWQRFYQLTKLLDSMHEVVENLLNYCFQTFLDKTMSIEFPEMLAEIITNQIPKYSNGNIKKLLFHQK
Cellular tumor antigen p53 (Homo sapiens), sequence (P04637 whole entry, looked up): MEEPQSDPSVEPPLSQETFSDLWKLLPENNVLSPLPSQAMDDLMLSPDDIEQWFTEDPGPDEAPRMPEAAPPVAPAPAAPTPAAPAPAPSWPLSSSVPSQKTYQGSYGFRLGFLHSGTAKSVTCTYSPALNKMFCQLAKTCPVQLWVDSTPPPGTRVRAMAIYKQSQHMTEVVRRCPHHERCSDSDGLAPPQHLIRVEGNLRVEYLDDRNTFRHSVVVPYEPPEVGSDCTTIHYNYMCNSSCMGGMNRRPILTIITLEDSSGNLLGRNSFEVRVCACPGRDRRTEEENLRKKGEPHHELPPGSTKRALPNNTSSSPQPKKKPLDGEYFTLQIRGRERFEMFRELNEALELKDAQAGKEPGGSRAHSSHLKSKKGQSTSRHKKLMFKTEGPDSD
Transcriptional activator Myb (Homo sapiens), sequence (P10242 whole entry, looked up): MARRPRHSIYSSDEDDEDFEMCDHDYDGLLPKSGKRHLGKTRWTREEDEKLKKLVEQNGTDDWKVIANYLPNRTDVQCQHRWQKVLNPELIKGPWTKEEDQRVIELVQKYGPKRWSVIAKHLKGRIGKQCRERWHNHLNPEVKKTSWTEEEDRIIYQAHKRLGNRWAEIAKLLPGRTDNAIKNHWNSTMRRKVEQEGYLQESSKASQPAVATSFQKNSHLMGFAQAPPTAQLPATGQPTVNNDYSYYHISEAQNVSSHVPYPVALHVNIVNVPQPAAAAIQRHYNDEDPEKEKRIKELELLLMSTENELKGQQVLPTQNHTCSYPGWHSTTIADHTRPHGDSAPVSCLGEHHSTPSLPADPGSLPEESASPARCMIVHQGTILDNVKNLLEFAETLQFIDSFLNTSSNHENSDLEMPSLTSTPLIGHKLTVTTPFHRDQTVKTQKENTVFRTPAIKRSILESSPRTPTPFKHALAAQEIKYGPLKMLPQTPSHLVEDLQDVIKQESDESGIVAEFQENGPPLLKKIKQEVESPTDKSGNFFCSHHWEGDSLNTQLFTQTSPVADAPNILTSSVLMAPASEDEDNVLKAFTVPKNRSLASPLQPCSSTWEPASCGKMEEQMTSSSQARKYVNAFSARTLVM
Bile acid receptor (Homo sapiens), sequence (Q96RI1 whole entry, looked up, the tested form may be a part): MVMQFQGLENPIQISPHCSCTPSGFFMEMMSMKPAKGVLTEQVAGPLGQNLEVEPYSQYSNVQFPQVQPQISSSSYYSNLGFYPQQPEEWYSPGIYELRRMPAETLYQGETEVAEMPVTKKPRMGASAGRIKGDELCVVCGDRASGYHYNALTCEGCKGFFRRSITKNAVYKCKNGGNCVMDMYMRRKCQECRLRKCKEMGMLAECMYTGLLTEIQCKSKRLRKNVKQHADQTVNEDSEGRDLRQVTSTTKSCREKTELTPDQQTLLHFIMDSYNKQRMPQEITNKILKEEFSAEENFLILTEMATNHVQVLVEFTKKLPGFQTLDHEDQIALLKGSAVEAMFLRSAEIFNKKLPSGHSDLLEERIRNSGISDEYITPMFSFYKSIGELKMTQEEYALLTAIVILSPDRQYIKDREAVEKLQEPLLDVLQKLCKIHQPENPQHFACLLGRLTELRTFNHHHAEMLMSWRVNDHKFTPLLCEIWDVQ
Myc proto-oncogene protein (Homo sapiens), sequence (P01106 whole entry, looked up): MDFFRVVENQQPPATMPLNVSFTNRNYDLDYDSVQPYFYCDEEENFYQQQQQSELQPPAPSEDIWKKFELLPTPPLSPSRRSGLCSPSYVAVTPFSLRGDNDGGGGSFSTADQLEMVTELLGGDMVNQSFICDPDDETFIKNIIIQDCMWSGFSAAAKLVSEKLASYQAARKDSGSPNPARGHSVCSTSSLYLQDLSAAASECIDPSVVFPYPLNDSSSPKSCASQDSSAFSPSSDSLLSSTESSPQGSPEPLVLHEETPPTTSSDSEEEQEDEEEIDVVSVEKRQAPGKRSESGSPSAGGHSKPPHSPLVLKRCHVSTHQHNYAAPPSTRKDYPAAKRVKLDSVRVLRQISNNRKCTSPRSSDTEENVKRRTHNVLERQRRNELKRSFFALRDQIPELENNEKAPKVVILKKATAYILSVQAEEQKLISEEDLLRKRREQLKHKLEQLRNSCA
Nuclear receptor subfamily 4 group A member 2 (Homo sapiens), sequence (P43354 whole entry, looked up, the tested form may be a part): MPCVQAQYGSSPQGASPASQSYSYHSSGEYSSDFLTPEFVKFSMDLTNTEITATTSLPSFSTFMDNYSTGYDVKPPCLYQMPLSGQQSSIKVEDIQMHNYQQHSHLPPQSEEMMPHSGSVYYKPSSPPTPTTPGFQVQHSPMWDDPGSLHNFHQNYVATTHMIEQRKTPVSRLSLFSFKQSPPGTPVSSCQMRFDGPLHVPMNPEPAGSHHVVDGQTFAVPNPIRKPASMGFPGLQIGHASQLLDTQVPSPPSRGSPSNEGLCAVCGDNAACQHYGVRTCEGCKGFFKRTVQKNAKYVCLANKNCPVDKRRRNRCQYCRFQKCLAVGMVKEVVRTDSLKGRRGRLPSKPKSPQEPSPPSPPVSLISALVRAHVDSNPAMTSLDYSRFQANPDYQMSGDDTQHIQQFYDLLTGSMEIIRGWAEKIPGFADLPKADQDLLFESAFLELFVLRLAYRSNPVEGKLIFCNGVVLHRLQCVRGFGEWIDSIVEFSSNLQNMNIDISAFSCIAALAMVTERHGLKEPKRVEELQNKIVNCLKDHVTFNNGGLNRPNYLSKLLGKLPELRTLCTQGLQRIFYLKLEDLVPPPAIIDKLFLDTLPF
Oxysterols receptor LXR-alpha (Homo sapiens), sequence (Q13133 whole entry, looked up): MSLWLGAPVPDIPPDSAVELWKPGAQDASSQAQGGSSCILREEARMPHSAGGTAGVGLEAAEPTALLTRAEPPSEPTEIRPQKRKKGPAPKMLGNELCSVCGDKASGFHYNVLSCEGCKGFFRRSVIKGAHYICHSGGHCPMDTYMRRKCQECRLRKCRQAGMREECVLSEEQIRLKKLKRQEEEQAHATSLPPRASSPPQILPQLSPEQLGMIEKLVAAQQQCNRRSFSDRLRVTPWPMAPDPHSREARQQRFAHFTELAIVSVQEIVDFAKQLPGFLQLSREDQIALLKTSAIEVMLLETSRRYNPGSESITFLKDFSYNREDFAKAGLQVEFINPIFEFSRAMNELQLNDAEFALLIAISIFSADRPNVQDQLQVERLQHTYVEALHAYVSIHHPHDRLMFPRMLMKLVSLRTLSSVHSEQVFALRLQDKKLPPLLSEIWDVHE
Nuclear respiratory factor 1 (Homo sapiens), sequence (Q16656 whole entry, looked up): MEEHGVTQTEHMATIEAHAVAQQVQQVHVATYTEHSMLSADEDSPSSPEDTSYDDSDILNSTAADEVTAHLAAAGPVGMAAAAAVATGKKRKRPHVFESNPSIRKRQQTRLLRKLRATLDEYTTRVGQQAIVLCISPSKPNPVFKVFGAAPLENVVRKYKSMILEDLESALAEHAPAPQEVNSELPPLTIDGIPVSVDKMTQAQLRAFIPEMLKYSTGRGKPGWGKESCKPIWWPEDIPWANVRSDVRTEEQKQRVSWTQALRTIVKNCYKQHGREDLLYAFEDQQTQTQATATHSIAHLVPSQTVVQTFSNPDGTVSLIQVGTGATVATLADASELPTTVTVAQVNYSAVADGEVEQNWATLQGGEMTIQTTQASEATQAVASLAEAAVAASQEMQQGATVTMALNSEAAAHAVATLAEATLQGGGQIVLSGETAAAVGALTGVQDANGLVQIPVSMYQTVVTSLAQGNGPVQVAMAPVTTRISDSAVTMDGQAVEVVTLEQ

CC(C)(C)C(=O)C(Oc1ccc(Cl)cc1)n1cncn1 (centres undefined)
inactive: [1] | [2] | [3] | [4] | [5] | [6] | [7] | [8] | [9] | [10] | [13] | [14]
active: [11] 20.3 µM | [12] 19.4 µM

CNC(=O)Oc1cccc2ccccc12
active: [8] 74.5 µM | [11] 15.6 µM | [12] 50 µM
inactive: [15] | [2] | [3] | [16] | [6] | [7] | [10] | [13] | [14]

CC(C)Nc1nc(Cl)nc(NC(C)C)n1
inactive: [2] | [3] | [4] | [17] | [5] | [16] | [6] | [7] | [8] | [11] | [12] | [13] | [14]

Cn1c(-c2ccccc2)cc(-c2ccccc2)[n+]1C
inactive: [2] | [3] | [4] | [5] | [6] | [7] | [8] | [9] | [11] | [12] | [13] | [14]

CC(C)C1(C)N=C(c2ncccc2C(=O)O)NC1=O (centres undefined)
inactive: [1] | [15] | [2] | [3] | [4] | [6] | [7] | [8] | [9] | [11] | [12] | [13] | [14]

OC(c1ccc(Cl)cc1)(c1ccc(Cl)cc1)C(Cl)(Cl)Cl
inactive: [1] | [3] | [4] | [17] | [6] | [7] | [8] | [10] | [11] | [12] | [13]
active: [14] 25.6 µM

O=P(O)(O)CCCl
inactive: [15] | [2] | [3] | [4] | [17] | [5] | [16] | [6] | [7] | [8] | [10] | [11] | [12] | [13] | [14]

O=C(O)c1c(Cl)ccc2cc(Cl)cnc12
inactive: [3] | [6] | [7] | [8] | [9] | [10] | [11] | [12] | [14]

CCNP(=S)(OC)O/C(C)=C/C(=O)OC(C)C (centres undefined)
inactive: [2] | [3] | [4] | [17] | [16] | [6] | [7] | [8] | [9] | [10] | [12] | [13] | [14]
active: [11] 7.44 µM

From PubChem BioAssay (EPA / NIEHS)
